Experimental data from PubChem BioAssay (Tox21).
A number with no mark means an inactive call. A call without a number means that no potency is given here. Activity calls are given as the source filed them. The call rests on the fitted dose curve; in most records, active means well fitted curve in the direction sought with a large enough effect in the repeat runs; inconclusive means weak or mixed curves; inactive means flat fitted curve, though single readings scatter.

experiment: qHTS assay to test for compound auto fluorescence at 460 nm (blue) in HepG2 cell free culture (AID 720685); conditions: Cell-free culture medium, blue autofluorescence 405/460 nm; series mostly up to 91.3 µM
Source text: U.S. Tox21 Program National Center for Advancing Translational Sciences [NCATS] NIH Chemical Genomics Center [NCGC] U.S. Environmental Protection Agency [EPA] National Institutes of Environmental Health Sciences [NIEHS] National Toxicology Program [NTP] U.S. Food and Drug Administration [FDA] Tox21 Assay Overview: Compound auto fluorescence often interferes with screening of the compound library against various biological targets and signaling pathways. Some of these compounds may have fluorophoric properties. Such properties may interfere with the assay outputs resulting in false positives and/or negatives. To decrease such complications and ensure the compound activities are relevant in terms of biological response, the Tox21 10K compound library was screened for auto fluorescence. From the fluorophores used as reporter signals in our screening assays, the auto fluorescence equivalencies of compounds against three fluorophores have been evaluated: Triamterene, Fluorescein and Rose Bengal sodium for blue, green and red fluorescence, respectively. The fluorescence intensities were measured using Excitation/Emission wavelengths at 405/460nm, 485/535nm and 540/590nm for blue, green and red labels, respectively. This assay includes the blue fluorescence data.
Tox21 Assay Protocol Summary: 5 uL of culture medium (MEM containing 10% FBS) per well was dispensed into black wall/clear bottom 1536-well plates using a Multidrop Combi Dispenser (ThermoFisher Scientific, Waltham, MA). After 23 nL compound or DMSO vehicle was transferred into assay plate by a pintool work station (Kalypsys, San Diego, CA), fluorescence intensities in the assay plates were measured by an Envision (PerkinElmer, Shelton, CT) plate reader using three labels for measuring blue, green and red fluorescence at […] 460, 535 and 590nm respectively.

Row | SMILES | Potency | fluorescence, % of fluorescent control
1 | CC(CN(CCN(CC(C)OCCO)CC(C)OCCO)CC(C)OCCO)OCCO (stereo not given) | inactive | 
2 | C=CCOC(=O)COCCC(C)C | inactive | 
3 | NC(=O)c1ccccc1[N+](=O)[O-] | inactive | 
4 | O=C(O)c1ccc(O)cc1O | inactive | 
5 | SCCc1cnccn1 | inactive | 
6 | CCCc1nc2c(C)cc(-c3nc4ccccc4n3C)cc2n1Cc1ccc(-c2ccccc2C(=O)O)cc1 | inactive | 
7 | CCCCCCCCCCCCCOC(=O)CCSCCC(=O)OCCCCCCCCCCCCC |  | -0.0714% [at 18.6 µM]
8 | Nc1ccc(F)cc1 | inactive | 
9 | O=C(O)CCCc1c[nH]c2ccccc12 | inactive | 
10 | CCC(CO)(CO)CO | inactive | 
11 | Nc1c(Cl)cc(Cl)cc1[N+](=O)[O-] | inactive | 
12 | CC(=O)OCC(C)C | inactive | 
13 | O=C(CCS)OCC(COC(=O)CCS)(COC(=O)CCS)COC(=O)CCS | inactive | 
14 | CCCCCCOC(=O)CCCCC | inactive | 
15 | CCCCCC | inactive | 
16 | COc1ccc(C)cc1 | inactive | 
17 | CC(C)(C)NCC(O)COc1cccc2c1C[C@H](O)[C@H](O)C2 (stereo not given in full) |  | 0.0077% [at 18.6 µM]
18 | COc1cc(NC(C)CCCN)c2ncccc2c1 (stereo not given) |  | 0.907% [at 18.6 µM]
19 | CC1CCCO1 (stereo not given) | inactive | 
20 | Cc1ccc2nc(N)[nH]c(=O)c2c1Sc1ccncc1 | inactive | 

Row | SMILES | Potency | fluorescence, % of fluorescent control
21 | O=C(C(=O)c1ccco1)c1ccco1 | inactive | 
22 | COc1ccc(CCN(C)CCCN2CCc3cc(OC)c(OC)cc3CC2=O)cc1OC | inactive | 
23 | CSSc1ccoc1C | inactive | 
24 | CC(C)(C)C(O)/C=C/c1ccc2c(c1)OCO2 (stereo not given) | inactive | 
25 | CC(=O)Oc1cccc(O)c1 | inactive | 
26 | NC(=O)CCCCC(N)=O | inactive | 
27 | CC(C)c1ccc(C(=O)N=C(N)N)cc1S(C)(=O)=O | inactive | 
28 | CCCC(=O)OC(=O)CCC | inactive | 
29 | COc1ccc(C(=O)NCc2ccc(OCCN(C)C)cc2)cc1OC | inactive | 
30 | CCC(Cl)CC(Cl)C(Cl)C(Cl)C(Cl)C(C)Cl (stereo not given) |  | 0.066% [at 13.4 µM]
31 | [Cl][Nd]([Cl])[Cl] | inactive | 
32 | c1ccc(CCCc2ccncc2)cc1 | inactive | 
33 | CSCC[C@H](NC(=O)[C@H](Cc1c[nH]c2ccccc12)NC(=O)CCNC(=O)OC(C)(C)C)C(=O)N[C@@H](CC(=O)O)C(=O)N[C@@H](Cc1ccccc1)C(N)=O | inactive | 
34 | COc1cc(S(=O)(=O)Nc2ccccc2)c(OC)cc1N | inactive | 
35 | CN1C(CSCC(F)(F)F)Nc2cc(Cl)c(S(N)(=O)=O)cc2S1(=O)=O (stereo not given) | inactive | 
36 | COC1CCC=CO1 (stereo not given) | inactive | 
37 | Nc1cccc2c(N)cccc12 | inactive | 
38 | OCC(CO)n1cnc(-c2ccc(F)cc2)c1-c1ccnc(Oc2ccccc2)n1 | inactive | 
39 | Cc1ccc2c(c1[N+](=O)[O-])C(=O)c1ccccc1C2=O | inactive | 
40 | Cc1c[nH]c2ccccc12 | inactive | 
